Data from PubChem BioAssay AID1117361 (Southern Research Institute, 2015).
About 900 (25%) of roughly 3,600 compounds were called active. The list is a sample of the results. Results with a measured potency or affinity are listed apart. Values without a mark were called inactive. How the calls were made is not given here.

The compounds below were run against Protein Tat (Human immunodeficiency virus type 1 group M subtype B (isolate HXB2)) (UniProt P04608) (assay: HIV-1 Tat–TAR interaction blockers – biochemical, fluorescence polarization, FAM-labeled TAR RNA, counter-screen for Vif-APOBEC3G degradation inhibitor project, dose response (AID 1117361)). Settings: Tat-TAR RNA binding; series mostly up to 100 µM; inhibition: at the top concentration.

Row | Structure (SMILES) | inhibition [%] | outcome
1 | CCC(=O)Nc1cccc(Oc2nc(C)cc(C)c2C#N)c1 | 6.76 | 
2 | Clc1ncnc2scc(-c3ccccc3)c12 | 9.02 | 
3 | Cc1nn(Cc2ccccc2)c(C)c1NC(=O)c1cc(-c2ccc3c(c2)OCO3)on1 |  | inactive
4 | O=C(OCc1ccc(Cl)cc1)c1cnccn1 |  | inactive
5 | Cc1ccccc1CS(=O)(=O)CCC(=O)NCCN1CCN(c2cccc(Cl)c2)CC1 | 13.5 | 
6 | O=C(CN1CCN(c2nc(-c3ccccc3)cs2)CC1)Nc1ccc2c(c1)OCO2 |  | inactive
7 | NNC(=O)CCN1CCN(C(c2ccccc2)c2ccccc2)CC1 |  | inactive
8 | CCOC(=O)CSc1ncnc2c1cnn2-c1ccc(C)cc1 | 0.68 | 
9 | COc1ccc(-n2nnnc2-c2ccccc2)cc1 | 1.36 | 
10 | COc1cnc(SCc2c(Cl)cccc2Cl)nc1Cl | 7.43 | 
11 | CC(NC(=O)CSc1nnc2n1CCCCC2)c1ccccc1Cl (configuration not stated) | 2.47 | 
12 | Clc1c(-c2nnc3n2CCC3)sc2ccccc12 | 2.03 | 
13 | Cc1cc2cc3c(=O)[nH]c(=O)nc-3n(CC(O)C(O)C(O)CO)c2cc1C (configuration not stated) | 23.7 | 
14 | CCCn1nc(NC(=O)c2ccccn2)c2cc3cc(C)ccc3nc21 |  | inactive
15 | O=C1COc2ccc(C(=O)CSc3nnc(-c4cccs4)n3Cc3ccccc3)cc2N1 |  | inactive
16 | COc1cc2ccccc2cc1C(=O)N1CCN(c2ccccc2O)CC1 |  | inactive
17 | CCOCCNC(=O)c1ccccc1C(=O)NCCOCC | 4.05 | 
18 | COc1ccc(Oc2nc(C)cc(C)c2C#N)cc1 |  | inactive
19 | COC(=O)COn1c(-n2nc(C)cc2C)nc2ccccc2c1=O |  | inactive
20 | Cc1ccc(S(=O)(=O)n2ccc(=O)[nH]2)cc1 |  | inactive
21 | CCOC(=O)c1c(NC(=O)c2cc(CC(C)C)on2)sc(C(C)=O)c1C |  | inactive
22 | CCN(CC)C(=O)c1sc(NC(=O)c2ccc3c(c2)OCO3)c(C#N)c1C | 2.7 | 
23 | O=C(COC(=O)C12CC3CC(CC(Br)(C3)C1)C2)Nc1ccc2[nH]c(=O)[nH]c2c1 |  | inactive
24 | COc1cc(CC(=O)NCC(C)(C)N2CCOCC2)cc(OC)c1OC | 7.68 | 

Row | Structure (SMILES) | inhibition [%] | outcome
25 | CCC(Sc1nc(-c2ccccc2)cc(=O)[nH]1)C(=O)O (configuration not stated) | 10.1 | 
26 | N#C/C=C\Oc1ccc(Cl)cc1N | 13 | 
27 | COc1ccccc1OCCOc1ccccc1/C=N/n1cnnc1 |  | inactive
28 | Cc1c(C(=O)N2CCN(c3ccccc3F)CC2)sc2nc(-c3ccccc3)cn12 | 4.77 | 
29 | CN(c1ccc(C(=O)N2CCc3ccccc3C2)cc1)S(C)(=O)=O |  | inactive
30 | COc1ccc(C)cc1NC(=O)COC(=O)CCC(=O)c1cccs1 |  | inactive
31 | CCn1c(N)c(C(=O)NCc2ccc3c(c2)OCO3)sc1=S |  | inactive
32 | CCCn1nc2cc(C(=O)NCc3ccc4c(c3)OCO4)ccc2c1OCC | 0.68 | 
33 | COC(=O)C1=C(O)/C(=C\c2ccc(CNC(=O)C(=O)Nc3ccc(C)c(C)c3)o2)N=C1C | 9.02 | 
34 | CCOC(=O)c1c(C)c(/C=N/Nc2ccccc2)n(C)c1C |  | inactive
35 | COC(=O)C1=C(O)/C(=C/c2cccc(OC)c2O)N=C1C |  | inactive
36 | CCC(C)Nc1nc2c(c(=O)[nH]c(=O)n2C)n1CCC(C)C (configuration not stated) |  | inactive
37 | COC(=O)c1cn[nH]c1NC(=S)Nc1ccc(C)cc1Cl | 15.7 | 
38 | CCCCNC(=O)C1CCCN(S(=O)(=O)c2ccc(-n3cnnn3)cc2)C1 (configuration not stated) |  | inactive
39 | CCN(CC)c1ccc(C2C3CCCCC3(O)CCN2CC(=O)Nc2ccccc2)cc1 (configuration not stated) | 5.41 | 
40 | COc1ccccc1NC(=O)c1cc2ccccc2o/c1=N\O | 15 | 
41 | CC1CN(S(=O)(=O)c2cc(C(=O)NCc3ccncc3)ccc2Cl)CC(C)O1 (configuration not stated) | 3.3 | 
42 | Cc1ccc(Cn2ccc(NC(=O)c3cc(-c4cccc(Cl)c4)on3)n2)cc1 | 9.55 | 
43 | COc1ccc(NC(=O)C2CCCNC2)cc1OCC(C)C (configuration not stated) |  | inactive
44 | O=c1c2c(nc(NCCO)n1CC1CCCCC1)-c1ccccc1CC21CCCC1 |  | inactive
45 | CC(Sc1nnnn1C)C(=O)Nc1ccccc1-c1ccccc1 (configuration not stated) | 2.7 | 
46 | CCOC(=O)CCC(=O)N1CCNC(=O)C1 |  | inactive
47 | CCNC(=O)c1ccc(-n2nc(C(F)(F)F)c3c2CCCC3)cc1 | 1.35 | 
48 | CS(=O)(=O)c1ccc2nnn(OCC(=O)Nc3cccc(C#N)c3)c2c1 |  | inactive

Row | Structure (SMILES) | inhibition [%] | outcome
49 | Cc1cccc2c1NC1(CCCC1)CC2C (configuration not stated) | 14 | 
50 | O=C(NCCCN1CCOCC1)C1CC(=O)N(CCc2ccccc2)C1 (configuration not stated) |  | inactive
51 | CCN(CC)c1ccc(NC(=O)c2c(C)noc2C)cc1 |  | inactive
52 | O=C(c1ccc2c(c1)[nH]c(=S)n1c3ccccc3nc21)N1CCN(c2cccc(Cl)c2)CC1 | 4.12 | 
53 | COc1ccc(S(=O)(=O)N2CCC(C(=O)NCc3cccnc3)CC2)cc1Cl | 3.01 | 
54 | COc1cc(NC(=O)c2cc3nc(-c4ccccc4)cc(-c4ccccc4)n3n2)cc(OC)c1OC | 2.7 | 
55 | CC(=O)c1cccc(NC(=O)CC2Oc3ccc(C)cc3NC2=O)c1 (configuration not stated) | 9.46 | 
56 | O=C(CCNS(=O)(=O)c1ccc(Cl)cc1)NCc1cccnc1 |  | inactive
57 | C=C(C)C1CC=C(C)/C(=N\NC(=O)CCC(=O)Nc2ccc(C)c(C)c2)C1 (configuration not stated) |  | inactive
58 | O=c1c2c([nH]c3ccccc13)CCCCCC2 | 3.38 | 
59 | CC(C)CCNC(=O)Cn1c2c(c(-c3ccccc3Cl)cc1=O)CCC2 | 11.6 | 
60 | FC(F)(F)C1=Nc2cccc3cccc(c23)N1 | 1.67 | 
61 | CCc1nc(-c2ccc(C)nc2OC)no1 | 9.46 | 
62 | CS(=O)(=O)c1ccc(C(=O)Nc2nc(-c3ccco3)c(-c3ccco3)s2)cc1 | 27.7 | 
63 | COc1ccc(NC(=O)CSc2nc3c(cc2C#N)CN(C)CC3)cc1 | 7.68 | 
64 | O=S(=O)(N1CCOCC1)N1CCCN(S(=O)(=O)N2CCOCC2)CC1 |  | inactive
65 | Cc1c(C(=O)N2CCCCC2)nnn1-c1nonc1N | 7.01 | 
66 | CCOC(=O)N1CCC(N2C(=O)c3ccccc3C2Nc2ccccc2)CC1 (configuration not stated) |  | inactive
67 | COc1ccc(-c2noc(Cc3ccc(Cl)cc3)n2)cc1OC |  | inactive
68 | COc1ccc(C(=O)n2nc(-c3ccc(Cl)cc3)nc2N)cc1OC | 13.6 | 
69 | Cc1cc(C)c2c(=N)c3ccccc3n(CCCCCCCCn3c4ccccc4c(=N)c4c(C)cc(C)nc43)c2n1 |  | inactive
70 | COc1cccc(OC)c1OCCCc1c(C)n[nH]c1C | 5.41 | 
71 | O=C(N/C(=C/c1ccc(Cl)cc1)c1nc2ccccc2[nH]1)c1ccco1 | 4.05 | 
72 | COc1cccc(C(=O)Nc2nc3ccccc3[nH]2)c1 | 10.9 | 
